Source: PubChem BioAssay (NCI)
Where “and” joins values, the source holds several entries; their conditions need not be identical. Equal entries are not always repeated. About 79,000 compounds went through this panel and 15% of them were active in at least one assay; those are over-represented in the sample as a whole. Some structures have more than one record in an assay (separate samples or runs), and their calls can disagree. Calls of active or inactive are those of the source. Rule as the data show it: active = growth inhibition above about 70%; inactive = the rest.

Experiment: NCI Yeast Anticancer Drug Screen. Data for the mlh1 rad18 strain (AID 175)
Details: S. cerevisiae mlh1 rad18 strain growth inhibition; at 50.0 µM; stronger effect = higher value
Procedure, shortened: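 Read-out is yeast growth inhibition, calculated against vehicle-only controls. The compound was applied to a strain engineered with DNA damage repair alterations.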

Row | SMILES | growth inhibition
1 | C1CC[N-]CC1.CC(=N\O)/C(C)=N/O.CC(=N\O)/C(C)=N/O.[CH2-]c1ccccc1.[Co+2] | -4.5% (inactive)
2 | C[Si](C)(C)C#CC#C[Si](C)(C)C.[Ni].[Ni].[Ni].[Ni].[c-]1[c-][c-][cH-][c-]1.[c-]1[c-][c-][cH-][c-]1.[c-]1[c-][c-][cH-][c-]1.[c-]1[c-][c-][cH-][c-]1 | -5.85% (inactive)
3 | CC(NC1=NCCO1)c1ccccc1Cl (stereo not given) | -48% (inactive)
4 | O=C(CN1CCCCC1)c1ccc(Br)cc1 | 9.55% (inactive)
5 | COC(=O)C1=C(N2CCCC2)C2c3ccccc3SC12C(=O)OC (stereo not given) | 9.3% (inactive)
6 | CC(=O)O[C@H]1CCC2[C@@H]3CC[C@]4(C)CC(=O)C=C[C@]4(C)C3CC[C@@]21C (stereo not given in full) | 89.3% (active)
7 | Nc1cc(C(=O)O)ccc1O.[Cl][Sn][Cl] | -19.4% (inactive)
8 | Cc1ccc(NC2=NCCS2)cc1Cl | 16.1% (inactive)
9 | [N-]=[N+]=C1CNC(=O)NC1=O | 1.05% (inactive)
10 | CN(C)C(=O)C1(c2ccccc2)CCNCC1 | -4.2% (inactive)
11 | CC(=O)[O][Pb]([CH3])([CH3])[CH3] | -20.8% (inactive)
12 | CN(Cc1cnc2nc(N)nc(N)c2n1)c1ccc(C(=O)NC(CCC(=O)NCC(P(=O)(O)O)P(=O)(O)O)C(=O)O)cc1 (stereo not given) | -20.1% (inactive)
13 | O=C1NC(=O)C(CC(C(=O)C(=O)Nc2ccccc2Cl)C(=O)c2ccc3ccccc3c2)C(=O)N1 (stereo not given) | -3.45% (inactive)
14 | O=C1CCCC2C3CC(CN12)C1CCCCN1C3 (stereo not given) | -29.3% (inactive) and 32.3% (inactive)
15 | CCCCCCCCCCNP(=S)(NCCCCCCCCCC)c1ccccc1 | 2.6% (inactive)
16 | CC(C)(C)c1cc(O)ccc1O | 24.5% (inactive)
17 | Cc1ccc(S(=O)(=O)F)cc1 | 9.5% (inactive)
18 | CC(O)C[As](=O)(O)c1ccccc1Cl (stereo not given) | -16.6% (inactive)
19 | CN1CCCC2(CCCc3ccccc32)C1 (stereo not given) | -5.2% (inactive)
20 | SCc1c(Cl)c(Cl)c(Cl)c(Cl)c1Cl.[Hg] | -28.1% (inactive)

Row | SMILES | growth inhibition
21 | CC[C@@]1(O)C(=O)OCc2c1cc1n(c2=O)Cc2c-1nc1ccccc1c2C=Nc1ccc(N[C@@H]2c3cc4c(cc3[C@@H](c3cc(OC)c(O)c(OC)c3)[C@H]3C(=O)OC[C@@H]32)OCO4)cc1 | 46% (inactive) and 81.2% (active)
22 | CCC1CN2CCC3(C(=O)Nc4ccccc43)C2CC1/C(=C/OC)C(=O)OC (stereo not given) | 12.4% (inactive)
23 | N#CC1(c2ccccc2)CCCC1 | 2.2% (inactive)
24 | CCCCCCCCCCCCCCC(O)C1CCC(C(O)CCC(O)CCCCCC(O)CC2=CC(C)OC2=O)O1 (stereo not given) | 2.7% (inactive)
25 | O=C1C=C2c3ccccc3CC(C(=O)O)C2CC1 (stereo not given) | 9% (inactive)
26 | CCOP(=S)(OCC)N(C)C(=O)Oc1cccc(C(C)C)c1 | 12.2% (inactive)
27 | CCOC(OCC)c1ccccc1 | 14.2% (inactive)
28 | CN1CCC2(CC1)c1ccccc1-c1ccccc12 | -38.7% (inactive)
29 | COc1ccc2c(c1)-c1c(ccc(OC)c1OC(=O)C(=O)c1ccccc1)CC(Cl)N(C)CC2.[O]=[Cr](=[O])([OH])[OH] (stereo not given) | -1.25% (inactive)
30 | NC(Cc1ccc(N(CCCl)Cc2ccccc2)cc1)C(=O)O (stereo not given) | -31.5% (inactive)
31 | NC(=O)C(F)(F)Cl | -19.2% (inactive)
32 | COP(=O)(NC(=O)OC(C)C)OC | -7.95% (inactive)
33 | c1ccc(C[P+]2(c3ccccc3)CCCCC2)cc1 | 3.1% (inactive)
34 | CCS(=O)(=O)CCN1C(=O)CN=C(c2ccccc2F)c2cc(Cl)ccc21 | 16.4% (inactive)
35 | N/C(=N\N=C\c1ccccc1O)N[N+](=O)[O-] | -5.85% (inactive)
36 | CCCCCCCCCCOC(=O)CC(C)=O.CCCCCCCCCCOC(=O)CC(C)=O.[Ni+2] | -39% (inactive)
37 | CCOP(=O)(CCC[N+](=O)[O-])OCC | -7.65% (inactive)
38 | COc1ccc2nc3cc(Cl)ccc3c(NCCCSCCCl)c2n1 | 92.2% (active)
39 | CN(C)CCC(C)(C#N)c1ccccc1 (stereo not given) | 21.1% (inactive)
40 | CC1CC2OC(=O)C(CN3CC3)C2CC2(C)C(O)CC(O)C12 (stereo not given) | 26.1% (inactive)
